Bioassay records as filed in PubChem.
Cav3 T inh: Cav3.2 calcium influx blockers – cell-based, Fluo-4 calcium fluorescence, FDSS, MLSMR library, primary screen. 4% of 100,000 active. Cav3.2-expressing cells; hits give low values. B-score at 10 µM. Voltage-dependent T-type calcium channel subunit alpha-1H (Homo sapiens), O95180;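 active means single-dose well whose peak fluorescence ratio is a statistical outlier from its plate by either plate-standardised score or position-corrected B-score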
CYP2C19 inh: blockers of cytochrome P450 2C19 activity – biochemical, luminescence, ADME assay, primary screen. P33261. CYP2C19 Supersomes, luciferin-H EGE luminescence, 30 min. inhibition, % at 5 µM. 21% of 96,000 active. AID 778, 2007;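 active means CYP2C19 inhibition above a set limit at 5 µM in the primary screen, cut at about 50% in these data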
Target sequence (P33261 whole entry, looked up): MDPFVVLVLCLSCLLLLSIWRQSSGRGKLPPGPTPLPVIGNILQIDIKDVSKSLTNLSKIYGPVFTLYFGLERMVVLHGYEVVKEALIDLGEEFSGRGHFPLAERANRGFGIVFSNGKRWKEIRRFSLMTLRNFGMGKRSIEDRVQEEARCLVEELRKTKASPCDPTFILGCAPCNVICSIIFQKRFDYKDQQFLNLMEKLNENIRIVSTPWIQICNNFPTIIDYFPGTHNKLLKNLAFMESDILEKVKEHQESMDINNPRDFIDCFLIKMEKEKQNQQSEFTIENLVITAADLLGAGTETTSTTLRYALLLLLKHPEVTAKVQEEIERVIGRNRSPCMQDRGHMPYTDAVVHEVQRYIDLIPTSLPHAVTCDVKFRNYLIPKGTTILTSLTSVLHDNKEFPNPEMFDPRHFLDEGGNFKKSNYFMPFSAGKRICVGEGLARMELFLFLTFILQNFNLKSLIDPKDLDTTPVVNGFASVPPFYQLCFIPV
CYP2C19 act: human CYP2C19 activators, primary screen, biochemical, luminescence; AID 1025, 2008; activation factor at 5 µM; recombinant CYP2C19, luciferin-H EGE luminescence; hits give high values; 0 = fully inhibited enzyme, 1 = untreated enzyme; 96,000 tested, under 10 active;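 active means activation factor of at least 2 at 5 µM in the primary screen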
CYP2C9 inh: blockers of cytochrome P450 2C9 activity – biochemical, luminescence, ADME assay, primary screen. inhibition, % at 5 µM. 20% of 96,000 active. CYP2C9 Supersomes, luciferin-H conversion. P11712;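 active means blocking of liver enzyme CYP2C9 beyond about 50% at 5 µM, limit read from the data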
CYP2C9 act: human CYP2C9 activators, primary screen, biochemical, luminescence. Cytochrome P450 2C9 (Homo sapiens), P11712. recombinant CYP2C9, luciferin-H conversion; hits give high values; factor 1 = untreated enzyme, 0 = blocked. activation factor at 5 µM. 1.4% of 96,000 active. AID 1024, 2008;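 active means activation factor of 2 or more for CYP2C9 at a 5 µM dose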
A number is an active result; i = inactive; nt = no result given. Most compounds without a hit are left out; they make up all but 27% or so of the library.

SMILES | Cav3 T inh | CYP2C19 inh | CYP2C19 act | CYP2C9 inh | CYP2C9 act
Cc1ccc(Cl)cc1NC(=O)CSC(N)=O | i | 72 | i | i | i
Cc1cc(C)nc(N2CCCC(C(=O)NCC(c3ccccc3)c3ccccc3)C2)n1 (stereo not given) | i | nt | nt | nt | nt
O=C(C1CC=CCC1)N1CCN(C(=O)C2CC=CCC2)CC1 (stereo not given) | i | nt | nt | nt | nt
CCOC(=O)N1CCN(CC(=O)N2c3ccccc3CC2C)CC1 (stereo not given) | nt | i | i | i | i
Cc1cc(N2CCN(S(=O)(=O)c3ccccc3)CC2)c2ccccc2n1 | i | 65 | i | i | i
Cc1ccc(S(=O)(=O)NC2CCCC2)cc1C | i | i | i | i | i
O=C(CCN1C(=O)c2ccccc2C1=O)N1CCN(Cc2ccc(Cl)cc2Cl)CC1 | -6 | i | i | i | i
Cc1cc(N2CCN(C)CC2)nc2ccc(NC(=O)CCC(=O)NCc3ccco3)cc12 | i | i | i | i | i
CCOC(=O)c1c(NC(=O)COC(=O)Cn2c(C(F)(F)F)nc3ccccc32)sc(C)c1C | i | i | i | i | i
CCOc1ccc(NC(=O)C(C)Oc2ccccc2C(=O)Nc2ccc(C)c(Cl)c2)cc1 (stereo not given) | i | nt | nt | nt | nt
COc1ccc(CNS(=O)(=O)c2cccc(S(=O)(=O)N3CCOCC3)c2)cc1 | -4.4 | 58 | i | i | i
CCOC(=O)c1ccc(S(=O)(=O)N2CCN(CC(=O)NC(=O)NC(C)(C)C)CC2)cc1 | i | i | i | 72.4 | i
COc1ccc(OC)c(-n2c(SCC(=O)Nc3cc(C)on3)nnc2-c2c[nH]c3ccccc23)c1 | i | 84 | i | 68 | i
OC1C=CSc2nc3ccccc3n21 (stereo not given) | i | i | i | i | i
CCCCC(=O)NCCc1cc2c(OC)ccc(OC)c2[nH]c1=O | nt | i | i | i | 2.3
Cc1cccn2c(=O)c(C=NCCO)c(NCc3ccco3)nc12 | i | i | i | i | i
Cc1ccc(NS(=O)(=O)c2cc(C(=O)O)ccc2Cl)c(C)c1 | i | nt | nt | nt | nt
CCOC(=O)C1CCN(c2c(NC3CCCc4ccccc43)c(=O)c2=O)CC1 (stereo not given) | i | i | i | i | i
O=C1N(CC(=O)N2CCc3ccccc32)CCN1Cc1ccc(Cl)cc1 | -4.5 | i | i | i | 2.3
CCN(CCO)C(=O)C(c1ccccc1)c1ccccc1 | i | i | i | i | i
Cc1nn(-c2ccccc2)c2sc(C(=O)N(CC(=O)NC3CCCC3)Cc3ccco3)cc12 | i | 72 | i | 70 | i
O=C(Nc1ccc(Cl)cc1)N1CCN(c2ccc3nnc(-c4ccc(F)cc4)n3n2)CC1 | i | i | i | 56 | i
Cc1ccc(C(=O)C(NC(=O)c2ccco2)N2CCOCC2)cc1 (stereo not given) | i | i | i | i | i
CCC(=O)N1CCN(c2ccc(Cl)cc2NC(=O)Cc2ccccc2)CC1 | -6 | 83 | i | 79 | i
CCOC(=O)CN1C(=O)N[C@@H](c2ccccc2)C(C(=O)OC)=C1C | i | nt | nt | nt | nt
SMILES | Cav3 T inh | CYP2C19 inh | CYP2C19 act | CYP2C9 inh | CYP2C9 act
CCOC(=O)c1ccc(NC(=O)CC2C(=O)N(c3ccc(F)cc3)C(=O)N2CCC(C)C)cc1 (stereo not given) | -4.5 | 54 | i | i | i
COc1cc2c(=O)n(CC3CCCO3)c(=O)n(CC(=O)Nc3cccc(Cl)c3)c2cc1OC (stereo not given) | nt | 63.0 | i | 84.7 | i
CC(=O)c1sc(NC(=O)c2ccc(Cn3cc(Br)cn3)o2)nc1C | i | i | i | 78.5 | i
Cc1ccc(C)c(N(C(=O)Cc2cccs2)C(C(=O)NC2CCCC2)c2ccc(C)o2)c1 (stereo not given) | i | i | i | 73.4 | i
CCOC(=O)Cc1csc(NC(=O)CSc2nnc(-c3ccc(F)cc3)o2)n1 | i | i | i | 56 | i
Cc1ccc2[nH]cc(CCNC(=O)c3cccnc3)c2c1 | i | 88 | i | 64 | i
COc1ccccc1N1C(=O)CC(N2CCc3ccccc32)C1=O (stereo not given) | i | 91 | i | i | i
CCN(CC)C(=O)CSc1nnc(CNc2ccc(F)cc2)o1 | i | i | i | i | i
CC1CCCCC1NS(=O)(=O)c1ccc(-n2cnnn2)cc1 (stereo not given) | i | 88 | i | i | i
O=C(CC1Oc2ccccc2NC1=O)NCCCN1CCCC1=O (stereo not given) | i | i | i | i | i
Cc1ccc(-n2c(SCC(=O)OC(C)C)nnc2-c2ccncc2)cc1 | i | nt | nt | nt | nt
O=C(c1cc(C2CC2)nc2ccc(Br)cc12)N1N=C(C(F)F)CC1(O)C(F)F (stereo not given) | -7.5 | nt | nt | nt | nt
CNC(=O)C1CC(=O)N(Cc2ccc(OC)c(OC)c2)C(=Nc2ccc(OC)cc2)S1 (stereo not given) | i | i | i | i | i
COc1ccc(S(=O)(=O)c2ccc(OC)cc2)cc1 | i | 99.1 | i | i | i
CCOC(=O)c1cnc2c(Cl)c(Cl)ccc2c1N1CCN(C)CC1 | i | i | i | i | i
CCOC(=O)c1nn(-c2sc(C(=O)OC)c(C)c2C(=O)OC)cc1O | i | 99.7 | i | 60.7 | i
O=C(c1c(F)c(F)c(F)c(F)c1F)N1CCc2ccccc21 | i | nt | nt | nt | nt
Cc1cc(C)c(S(C)(=O)=O)c(Sc2ccc(Cl)cc2)n1 | i | i | i | 65.3 | i
C=CCNC(=O)C12CC3(C)CC(C)(CC(C)(C3)C1)C2 | i | 54.0 | i | i | i
CCC(C)C(NC(=O)OC(C)(C)C)C(=O)NC(C(=O)N1CCCC1C(N)=O)C(C)CC (stereo not given) | i | i | i | i | i
O=C(N/N=C\c1ccccn1)C1COc2cc3ccccc3cc2O1 (stereo not given) | nt | i | i | i | i
O=C(COC(=O)c1cncc(Br)c1)NCCC1=CCCCC1 | i | 88 | i | 72 | i
O=C(NCc1ccoc1)c1ccc(NC(=O)c2ccccc2Cl)cc1 | i | i | i | i | i
Cn1c(=O)cc(SCC(=O)N2CCCC2)c2ccc(Cl)cc21 | i | i | i | i | i
COc1ccc(C2CC(c3cc(OC)ccc3OC)n3nnnc3N2)cc1 (stereo not given) | i | 98 | i | 78 | i
COc1cc(C2C3=C(CC(c4ccco4)CC3=O)Nc3ccccc3N2C(C)=O)cc(OC)c1OC (stereo not given) | i | i | i | i | i
C=CCc1ccccc1OCC(O)CN(CC)CC (stereo not given) | i | i | i | i | i
Cc1c(C(=O)O)oc2ccc(S(=O)(=O)NCc3ccc(F)cc3)cc12 | i | i | i | 72 | i
CC(C)(C)c1ccc(C(=O)NC(Cc2ccccc2)C(=O)O)cc1 (stereo not given) | i | i | i | i | i
CCCCOCCCNC(=O)c1ccc(OCC)cc1 | i | i | i | i | i
